Among all 69,000 compounds or so, about 8,600 (12%) showed an effect of 50% or more. Only a selection was taken, and strong results are over-represented in it overall.
Tested on: Plasmodium berghei
Assay: Screen against P. berghei liver stage (PbLuc), transformed with Luciferase, at 10uM
Format: functional, HepG2
Settings: tested at 10 uM

Structure (SMILES)	INHIBITION [%]
Nc1nnc(CCCNC(=O)c2ccc(C3CCCNC3)cc2)s1 (stereo not given)	20.6
CC(C)C1CCN(C(=O)NCC(=O)N(C)CC(F)(F)F)CC1	34.2
CN(Cc1ccco1)C(=O)CN1CCOC(Cn2cncn2)C1 (stereo not given)	-0.219
O=C1CCCN1Cc1noc(-c2ccc(Cl)cc2)n1	-66
COc1ccccc1CCN(C)C(C)c1nc(-c2cccnc2)no1 (stereo not given)	68.1
O=C(c1cnc(Nc2ccccc2)nc1)N1CCC2(CCNCC2)CC1	30.4
COc1ccccc1NC(=O)CC(C)NCc1scnc1C (stereo not given)	25.6
Cc1cc(CNC(=O)N2CCN(C(C)c3cccnc3)CC2)c(C)o1 (stereo not given)	35.2
CCc1cnc(N)nc1NC(C)c1cnn(C)c1 (stereo not given)	17.8
O=C(c1ccccc1)N1CCOC2CNCC[C@H]21 (stereo not given in full)	28.5
CCCS(=O)(=O)c1ccc(N2CCC(Cc3ccccc3)CC2)nn1	23.7
Cc1ccc(NC2CCN(C(=O)c3n[nH]c4ccccc34)CC2)nn1	11
Cc1ccc(C(=O)NCCCn2cccn2)c(=O)[nH]1	-1.98
CC(C)N1CCC(CC(=O)NC(C(=O)O)c2cc(F)ccc2F)CC1 (stereo not given)	52.1
CN(C)Cc1cnc(C2CCN(C(=O)c3cccc(Cl)c3)C2)[nH]1 (stereo not given)	12.375
N#Cc1cccc(CN2C[C@H](NC(=O)C3CC3)[C@H]3OCCC[C@H]32)c1	35.8
CN(C)C(=O)c1nnn(-c2ccc(Br)cc2)n1	28.4
CC(NC(=O)N1CCNC(=O)CC1)c1c(F)cccc1Cl (stereo not given)	-36.75
O=C(c1ccccc1)N1CC[C@H]2C[C@H](c3nnc(C4CC4)o3)O[C@@H]2C1	38.5
COc1cc(CCC(=O)N2CCC(c3cc4ncccc4[nH]3)CC2)on1	-26.4
Cc1cc(NCCC(=O)NC2CCCC2)nc(-c2ccncc2)n1	4.52
COc1cccc(C2CCCN2Cc2nnnn2C2CC2)c1 (stereo not given)	51.6
COCCc1noc(-c2cc(Cl)c3c(c2)OCCCO3)n1	-119
Cc1ccc(F)c(S(=O)(=O)NCc2cccc(C(=O)N3CCCC3)c2)c1	17.5
Cc1oc(C(=O)O)cc1S(=O)(=O)Nc1cccc(Cl)c1F	-46.2
COCCN1CCC2(CC1)CN(C(=O)C1CC1)c1ccc(F)cc12	34.6
Cc1nnc(CN2C[C@H](NC(=O)CC3CCCC3)[C@@H](C3CC3)C2)s1	64.7
COC(=O)c1ccc(NC(=O)CCc2ccco2)cc1	-13.6

Structure (SMILES)	INHIBITION [%]
Cc1ccc2nc(CNCCCOc3ccccc3)cc(O)c2c1 [UCSF924]	75.7
Cc1nc(CN2CCOC(Cn3cccn3)C2)nc2ccccc12 (stereo not given)	-31.8
FC(F)CNc1cnc(C2CCCN2)cn1 (stereo not given)	5.15
CCCc1noc(-c2ccc(-n3ncc(C(=O)O)c3C)nc2)n1	7.92
CC(=O)NCCNC(=O)c1ccc(C)c(-n2cccc2)c1	10.7
COCCN1C(=O)CCC12CCCN(C(=O)NC(C)C)CC2 (stereo not given)	18.6
CCc1nc(N2CCN(c3ncccn3)CC2)c2cnn(C)c2n1	-3.55
CCN(CC)C(=O)c1ccc(Cl)c(NC(=O)c2cc(C(C)C)on2)c1	43
Cc1ccccc1NC(=O)c1cncc(C2CCNCC2)n1	-20.6
O=C(c1cscn1)N1CC[C@H]2[C@@H]1CCC(=O)N2c1ccccc1	55.5
O=C1NCCN(C(=O)CN2CCOC2=O)C1c1cccc(F)c1 (stereo not given)	32
O=C(C1=CCCC1)N1CCC[C@]2(C[C@@H](OCc3ccncc3)CO2)C1	-9.67
CN(Cc1ccccc1)c1ncccc1CNC1CCSCC1	51.8
COc1ccc(CN2C[C@@H]3COC[C@H](N4CCN(C)CC4)[C@@H]3C2)cc1	40.4
COc1cccc(S(=O)(=O)N2CCCCC2CCN2CCOCC2)c1 (stereo not given)	22.6
O=C(CN1CCOC(CNc2cccnn2)C1)NCc1cccs1 (stereo not given)	36.55
CC(C)(C)CNCC1(O)CCCN(Cc2ccccc2F)C1=O (stereo not given)	7.17
Cc1nc(C)c(S(=O)(=O)NC(=O)c2sccc2C)s1	51.5
CC(C)(C)OC(=O)N1CCCc2ccc(NCc3cc[nH]c3)cc21	92.1
CS(=O)(=O)c1cc(Cl)cnc1C1CCCN(C(=O)C2CCOCC2)C1 (stereo not given)	30.65
COCCN1CCC2(CC1)CC(NC(=O)C(C)C)c1ccccc1O2 (stereo not given)	55.5
Cc1ccc(C(=O)N2C[C@H]3CCCC(OCc4cccnc4)[C@H]3C2)cn1 (stereo not given in full)	27.6
O=C(CN(C1=NCCCC1)c1ccccc1)c1ccc(OC(F)F)cc1	30.8
O=S(=O)(N1CCCCCC1)N1CCCN(CC2CCCO2)CC1 (stereo not given)	9.57
O=C(C1CCCC1)N1CCn2c(nnc2C2CCCNC2)C1 (stereo not given)	-1.45
CN1CCCNC(=O)C12CCN(C(=O)c1ccc3[nH]cnc3c1)CC2	20.2
O=C(c1ccccn1)N1CC(S(=O)(=O)c2ccc(Cl)cc2)C1	-54.7

From ChEMBL document CHEMBL4513216, “Probing the Open Global Health Chemical Diversity Library for Multistage-Active Starting Points for Next-Generation Antimalarials” (ACS Infect Dis, 2020)
